Experimental findings from PubChem BioAssay (NCI) are described below.

This is part of a sample that, as a whole, favours compounds with a hit. Of some 79,000 tested, about 15% had one in any assay. Values without a mark were called inactive. Active and inactive are the calls of the source. Rule as the data show it: active = growth inhibition above about 70%; inactive = the rest. Where a SMILES comes first, the peptide text is derived from it. Bridges are numbered along the chain shown (N, C = ends). [ ]: non-standard residue; d: D form. NMeV = CN[CH](C(=O)O)C(C)C; Sar = CNCC(=O)O

Test [1] is described as follows: NCI Yeast Anticancer Drug Screen. Data for the rad50 strain (AID 155).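 Also: 0% = growth of vehicle-only cultures of the same strain.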 As to conditions: S. cerevisiae rad50 strain growth inhibition, hits give high values. The essentials: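 Compounds were tested on a yeast strain with an engineered DNA damage repair alteration; the reported value is growth inhibition normalised to vehicle treatment.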
The nature of test [2]: NCI Yeast Anticancer Drug Screen. Data for the mec2-1 strain (AID 157). Conditions: S. cerevisiae mec2-1 strain, hits give high values. The procedure, abridged: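 Strain: mec2-1 (DNA repair/cell cycle alteration). Compound exposure, then growth measured; inhibition expressed relative to vehicle.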
A short description of test [3]: NCI Yeast Anticancer Drug Screen. Data for the sgs1 mgt1 strain (AID 161).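 Also: 0% = growth of cultures given vehicle only.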 As to conditions: S. cerevisiae sgs1 mgt1 strain, hits give high values. The essentials:
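Test agents were incubated with a DNA-repair-mutant yeast strain. Growth was then read and compared against vehicle-treated controls.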

Test [4] is described as follows: NCI Yeast Anticancer Drug Screen. Data for the cln2 rad14 strain (AID 165).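 Also: 0% = growth equal to vehicle treated cultures.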 As to conditions: S. cerevisiae cln2 rad14 strain, hits give high values. The procedure, abridged:
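Compounds are applied to the cln2 rad14 yeast strain, and growth is then compared with that of vehicle-treated cultures to give inhibition.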

Test [5] in a line: NCI Yeast Anticancer Drug Screen. Data for the bub3 strain (AID 167). As to conditions: S. cerevisiae bub3 mutant strain, hits give high values. The procedure, abridged: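 Growth of a checkpoint-deficient yeast mutant is measured after compound exposure. Values represent inhibition relative to vehicle.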
A short description of test [6]: NCI Yeast Anticancer Drug Screen. Data for the mlh1 rad18 strain (AID 175). As to conditions: S. cerevisiae mlh1 rad18 strain growth inhibition, hits give high values. The procedure, abridged:
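Read-out is yeast growth inhibition, calculated against vehicle-only controls. The compound was applied to a strain engineered with DNA damage repair alterations.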

Setting [7] is: at 5.0 µM (retest, dose inferred, filed as 0.5).
Where [8] appears, read: at 50.0 µM (retest, dose inferred, filed as 5.0).

For `CN(C)CCNC(=O)C(c1ccccc1)c1ccccc1`, the growth inhibition was 31% in test [1] (setting [7]); 13% in test [1] (setting [8]); 63.1% in test [1] (at 50.0 µM); 2% in test [2] (setting [7]); -4% in test [2] (setting [8]); 94.7% (active) in test [2] (at 50.0 µM). Further, the growth inhibition is 6% in test [3] (setting [7]); -25% in test [3] (setting [8]); 12.8% in test [3] (at 50.0 µM); -1% in test [4] (setting [7]); -3% in test [4] (setting [8]); 96.2% (active) in test [4] (at 50.0 µM). Besides, the growth inhibition in test [5] (setting [7]) was -1%; in test [5] (setting [8]) it was -11%; in test [5] (at 50.0 µM) it was 98% (active); in test [6] (setting [7]) it was 30%; in test [6] (setting [8]), 11%; in test [6] (at 50.0 µM) it was 98.5% (active).
In the case of `COc1ccc(C(C)=O)c(OC(=O)c2ccccc2)c1OC(=O)c1ccccc1`, the growth inhibition in test [1] (setting [7]) was -22%; in test [1] (setting [8]) it was 9%; in test [1] (at 50.0 µM) it was 5.05%; in test [2] (setting [7]) it was -1%; in test [2] (setting [8]), 7%; in test [2] (at 50.0 µM), 10.2%. Besides, the growth inhibition is -21% in test [3] (setting [7]); -10% in test [3] (setting [8]); -12.1% in test [3] (at 50.0 µM); 2% in test [4] (setting [7]); 11% in test [4] (setting [8]); -3% in test [4] (at 50.0 µM). Besides, the growth inhibition in test [5] (setting [7]) is -10%; in test [5] (setting [8]), -1%; in test [5] (at 50.0 µM) it was 1.15%; in test [6] (setting [7]), -1%; in test [6] (setting [8]) it was 4%; in test [6] (at 50.0 µM), -0.9%.
Take `CC(=O)OC1CCC(C(C)(C)C)C(C)C1` (configuration not stated): the growth inhibition was 3% in test [1] (setting [7]); 43% in test [1] (setting [8]); 11.4% in test [1] (at 50.0 µM); 5% in test [2] (setting [7]); 70% (active) in test [2] (setting [8]); 45.5% in test [2] (at 50.0 µM). In addition, the growth inhibition in test [3] (setting [7]) was 6%; in test [3] (setting [8]), 42%; in test [3] (at 50.0 µM), 43.4%; in test [4] (setting [7]), 2%; in test [4] (setting [8]), 68%; in test [4] (at 50.0 µM) it was 9.55%. In addition, the growth inhibition was -4% in test [5] (setting [7]); 67% in test [5] (setting [8]); 32.9% in test [5] (at 50.0 µM); 3% in test [6] (setting [7]); 47% in test [6] (setting [8]); 29.5% in test [6] (at 50.0 µM).
As for `CCCCCCCCCCCCCCCCN`, the growth inhibition in test [1] (setting [7]) was 98% (active); in test [1] (setting [8]) it was 97% (active); in test [1] (at 50.0 µM), 99% (active); in test [2] (setting [7]), 20%; in test [2] (setting [8]), 99% (active); in test [2] (at 50.0 µM), 99.4% (active). Besides, the growth inhibition in test [3] (setting [7]) is 99% (active); in test [3] (setting [8]), 98% (active); in test [3] (at 50.0 µM) it was 99.2% (active); in test [4] (setting [7]), 54%; in test [4] (setting [8]) it was 97% (active); in test [4] (at 50.0 µM) it was 98.8% (active). The growth inhibition is 98% (active) in test [5] (setting [7]); 98% (active) in test [5] (setting [8]); 98.8% (active) in test [5] (at 50.0 µM); 98% (active) in test [6] (setting [7]); 98% (active) in test [6] (setting [8]); 98.7% (active) in test [6] (at 50.0 µM).
Regarding `CC(C)C1NC(=O)C(N)C(C)OC(=O)C(C(C)C)N(C)C(=O)CN(C)C(=O)C2CCCN2C1=O` (configuration not stated) (tested in a mixture with another compound) (H-TVP[Sar][NMeV]; ester 1-C; configuration not given here), the growth inhibition is 21% in test [1] (setting [7]); 94% (active) in test [1] (setting [8]); 89.1% (active) in test [1] (at 50.0 µM); 10% in test [2] (setting [7]); 97% (active) in test [2] (setting [8]); 92.2% (active) in test [2] (at 50.0 µM). In addition, the growth inhibition in test [3] (setting [7]) was 18%; in test [3] (setting [8]), 91% (active); in test [3] (at 50.0 µM), 90.3% (active); in test [4] (setting [7]), 39%; in test [4] (setting [8]) it was 95% (active); in test [4] (at 50.0 µM), 87.5% (active). The growth inhibition is 16% in test [5] (setting [7]); 96% (active) in test [5] (setting [8]); 90.8% (active) in test [5] (at 50.0 µM); 11% in test [6] (setting [7]); 95% (active) in test [6] (setting [8]); 90.2% (active) in test [6] (at 50.0 µM).
In the case of `COc1cc(CC#N)c(NC(C)=O)cc1OC`, the growth inhibition in test [1] (setting [7]) is 0%; in test [1] (setting [8]), -4%; in test [1] (at 50.0 µM) it was -2.3%; in test [2] (setting [7]), -41%; in test [2] (setting [8]), -3%; in test [2] (at 50.0 µM), 28.6%. The growth inhibition was 0% in test [3] (setting [7]); -2% in test [3] (setting [8]); -8.45% in test [3] (at 50.0 µM); 1% in test [4] (setting [7]); -2% in test [4] (setting [8]); 41% in test [4] (at 50.0 µM). Moreover, the growth inhibition was -7% in test [5] (setting [7]); -7% in test [5] (setting [8]); 6.05% in test [5] (at 50.0 µM); -1% in test [6] (setting [7]); -3% in test [6] (setting [8]); 9.1% in test [6] (at 50.0 µM).
As to `O=CCCCc1cc2c(cc1Br)CCC2`, the growth inhibition in test [1] (setting [7]) is 0%; in test [1] (setting [8]), 62%; in test [1] (at 50.0 µM), 60.9%; in test [2] (setting [7]), 14%; in test [2] (setting [8]) it was 62%; in test [2] (at 50.0 µM), 70.9% (active). The growth inhibition was 11% in test [3] (setting [7]); 73% (active) in test [3] (setting [8]); 64.2% in test [3] (at 50.0 µM); 10% in test [4] (setting [7]); 82% (active) in test [4] (setting [8]); 72.2% (active) in test [4] (at 50.0 µM). Further, the growth inhibition in test [5] (setting [7]) is 23%; in test [5] (setting [8]), 92% (active); in test [5] (at 50.0 µM) it was 77.5% (active); in test [6] (setting [7]) it was 21%; in test [6] (setting [8]), 91% (active); in test [6] (at 50.0 µM), 50.4%.
Take `Cc1c2cc[n+]([O-])cc2c(C)c2c1oc1ccccc12`: the growth inhibition is 65% in test [1] (setting [7]); 99% (active) in test [1] (setting [8]); 50.5% in test [1] (at 50.0 µM); 34% in test [2] (setting [7]); 98% (active) in test [2] (setting [8]); 46.6% in test [2] (at 50.0 µM). Besides, the growth inhibition in test [3] (setting [7]) was 13%; in test [3] (setting [8]), 98% (active); in test [3] (at 50.0 µM), 42.4%; in test [4] (setting [7]), 23%; in test [4] (setting [8]), 99% (active); in test [4] (at 50.0 µM) it was 50.8%. Besides, the growth inhibition in test [5] (setting [7]) is 32%; in test [5] (setting [8]) it was 99% (active); in test [5] (at 50.0 µM), 95.2% (active); in test [6] (setting [7]), 22%; in test [6] (setting [8]), 98% (active); in test [6] (at 50.0 µM), 55.1%.
Consider `O=C1C(Cl)=C(N2CCN(c3ccccn3)CC2)C(=O)c2ncccc21`, for which the growth inhibition in test [1] (setting [7]) was 40%; in test [1] (setting [8]), 94% (active); in test [1] (at 50.0 µM), 85.3% (active); in test [2] (setting [7]) it was 21%; in test [2] (setting [8]), 98% (active); in test [2] (at 50.0 µM), 88.8% (active). Also, the growth inhibition is 23% in test [3] (setting [7]); 97% (active) in test [3] (setting [8]); 91% (active) in test [3] (at 50.0 µM); 10% in test [4] (setting [7]); 96% (active) in test [4] (setting [8]); 89.4% (active) in test [4] (at 50.0 µM). Further, the growth inhibition in test [5] (setting [7]) was 50%; in test [5] (setting [8]), 98% (active); in test [5] (at 50.0 µM), 88.6% (active); in test [6] (setting [7]), 34%; in test [6] (setting [8]) it was 97% (active); in test [6] (at 50.0 µM), 89.1% (active).
